Cav3 T inh – Cav3.2 calcium influx blockers – cell-based, Fluo-4 calcium fluorescence, FDSS, MLSMR library, primary screen. B-score at 10 µM. Cav3.2-expressing cells; active compounds read low. 100,000 compounds, 4% hits. Voltage-dependent T-type calcium channel subunit alpha-1H (Homo sapiens), O95180;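 active = single-dose well whose peak fluorescence ratio is a statistical outlier from its plate by either plate-standardised score or position-corrected B-score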
M1 antag – antagonists of rat M1 muscarinic receptor; Muscarinic acetylcholine receptor M1 (Rattus norvegicus), P08482; CHO-M1 cells, Fluo-4 calcium, ACh EC80 antagonist mode; active compounds read low; B-score at 10 µM; 64,000 compounds, 3.4% hits; AID 628, 2007;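 active = calcium fluorescence response, raw or row-and-column corrected B-score, differing from the plate sample mean either way at a set confidence level, mostly lower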
Target sequence (P08482 whole entry, looked up): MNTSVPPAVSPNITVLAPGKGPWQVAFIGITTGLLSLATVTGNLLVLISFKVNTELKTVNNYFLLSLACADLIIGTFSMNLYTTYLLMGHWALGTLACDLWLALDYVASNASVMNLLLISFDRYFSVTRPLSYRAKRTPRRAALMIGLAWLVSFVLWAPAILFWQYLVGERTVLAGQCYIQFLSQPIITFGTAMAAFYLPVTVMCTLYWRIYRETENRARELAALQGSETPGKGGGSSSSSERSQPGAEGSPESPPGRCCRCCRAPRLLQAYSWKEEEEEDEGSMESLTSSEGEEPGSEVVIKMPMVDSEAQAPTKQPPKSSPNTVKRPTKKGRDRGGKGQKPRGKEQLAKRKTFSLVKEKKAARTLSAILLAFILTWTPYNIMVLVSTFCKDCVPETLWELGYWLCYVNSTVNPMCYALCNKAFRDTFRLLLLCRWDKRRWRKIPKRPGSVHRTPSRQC
Pyk2 oligo antag – antagonists of Pyk2 self-association, primary screen, Q293 cells, FERM NanoBiT luminescence, HTS; active compounds read low; 99,000 compounds, 0.83% hits; z-score (the deposit names both 25 µM and 10 µM); Protein-tyrosine kinase 2-beta (Homo sapiens), Q14289;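 active = Z-score of -3 or lower, scaled per plate to the spread of control and sample wells; inactive = z-score above -3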;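 note: negative z-score means lost luminescence so less FERM oligomerization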
M1 ag – M1 muscarinic receptor agonists, primary screen, CHO-M1 cells, Fluo-4 calcium, agonist mode; Muscarinic acetylcholine receptor M1; Fluo-4 calcium fluorescence; active compounds read high; B-score at 10 µM; 64,000 compounds, 3% hits; AID 626, 2007;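 active = fluorescence rise, raw or as B-score row- and column-corrected plate score, outside the 99.7% band of its plate's samples, either direction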
M1 antag confirm – rat M1 muscarinic receptor antagonists, confirmation, CHO cells, Fluo-4 calcium, duplicate; shares compounds with M1 antag; ACh EC80 antagonism; active compounds read low; calcium response (max-min fluorescence) at 10 µM; 1,700 compounds, 43% hits;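 active = calcium response below the same-plate mean of wells given acetylcholine alone at its 80%-effect dose, minus 3 SD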;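 note: raw fluorescence intensity difference in arbitrary instrument units and not normalized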
mGluR4 antag – human mGluR4 response to M1 antagonist hits, M1 allosteric modulator project, cell-based, antagonist mode, secondary assay 1; shares compounds with M1 antag; CHO-mGluR4 calcium flux, Fluo-4 fluorescence, glutamate EC80; active compounds read low; fluorescence response (max-min) at 10 µM; 1,700 compounds, 0.9% hits; AID 678, 2007;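 active = fluorescence response below the plate's average for near-maximal glutamate wells, less 3 SD of those wells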;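 note: raw unnormalized fluorescence span taken in the window right after glutamate addition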
* marks the source's active call; other numbers are inactive results; / = not tested or not shown. Hits are enriched below; roughly 7.1% of the tested compounds scored in any of these assays.

SMILES | Cav3 T inh | M1 antag | Pyk2 oligo antag | M1 ag | M1 antag confirm | mGluR4 antag
CC(C)NC(=O)CCCOc1ccc(Cl)cc1Cl | -0.45 | / | 2.5 | / | / | /
CCn1c(=O)cc(OCC(=O)Nc2cccnc2)c2ccccc21 | 1.2 | -1.7* | 1.1 | -0.18 | 671 | 212
COc1ccc(/C=C2/SC(=O)N(NS(=O)(=O)c3ccccc3)C2=S)cc1OC | -2.4 | / | -0.77 | / | / | /
CCN(CC)c1ccc(C2C(C(=O)OCCOC)=C(C)NC3=C2C(=O)CCC3)cc1 (centres undefined) | 0.51 | -10* | 0.52 | -0.47 | 222* | 200
O=C(Cn1ncc2ccccc21)N1CCc2ccccc21 | 0.54 | -2.3* | / | 0.057 | 693 | 252
Cc1ccc(S(=O)(=O)C2(C(=O)N3CCCCC3C)CC2)cc1 (centres undefined) | -0.24 | -0.26 | -0.43 | -1.3 | / | /
COc1cccc(-c2cc(C(=O)Nc3cccnc3)no2)c1 | -0.21 | / | 1.9 | / | / | /
O=C(N/N=C/c1cccs1)/C(=C/c1ccccc1)NC(=O)c1ccccc1 | / | / | -0.77 | / | / | /
O=C(CNC(=O)c1ccc(Oc2ccccc2)cc1)OC1CCCCC1=O (centres undefined) | -0.79 | / | 1 | / | / | /
CC(C)(C)c1ccccc1OCC(=O)NCCC(=O)O | 0.73 | -2.8* | -0.97 | -0.73 | 673 | 237
CC(C)(C)c1cc(C(=O)NCc2ccccc2)ccn1 | 1.1 | -4.2* | 0.73 | -2 | 679 | 217
CCOCCCNC(=O)CS(=O)(=O)Cc1nc(-c2cccc(OC)c2)oc1C | 0.44 | 0.57 | 0.29 | 0.13 | / | /
CCCCSc1nc2sc3c(c2c(=O)[nH]1)CCC3 | 0.061 | / | 1.2 | / | / | /
O=C1CSC(c2ccccc2F)N1CCN1CCCCC1 (centres undefined) | 0.39 | -2.8* | 1.4 | -0.034 | 481* | 230
CCOc1ccccc1-c1nc(-c2ccc(C)nc2OC)no1 | -0.82 | -0.78* | -1.5 | -0.066 | 663 | 237
Cc1cc(NC(=O)Cn2nnc3sc4c(c3c2=O)CCCC4)no1 | 0.6 | -5* | 0.29 | -0.74 | 549 | 248
O=C(CCSc1nc(-c2ccco2)cc(C(F)(F)F)n1)N1CCN(c2ccccc2)CC1 | -2.5 | -3.8* | 1.1 | 0.35 | 668 | 189
COc1cccc(OCC(O)CN2CCC(Cc3ccccc3)CC2)c1 (centres undefined) | -4.2* | -2.2* | 0.5 | -1 | 347* | 219
O=C(Nc1ccc(/C=C/c2nc3ccccc3o2)cc1)c1ccc(F)cc1 | -1.6 | / | 0.09 | / | / | /
CCOC(=O)Cn1nc(C)n(-c2ccc(C(C)(C)C)cc2)c1=O | -0.14 | / | 0.28 | / | / | /
CC(C)(C)N1OC2CC1c1nc3ccccc3n1C2 (centres undefined) | 0.0032 | / | / | / | / | /
CO/N=C(\c1nonc1N)N1CCN(c2ccc(Cl)cc2[N+](=O)[O-])CC1 | / | / | -1.1 | / | / | /
CCS(=O)(=O)N1CCC(C(=O)NCCN2CCN(Cc3ccccc3)CC2)CC1 | / | -3.4* | -0.4 | -0.078 | 519 | 201
COc1cc2c(cc1OC)C(C(=O)N1CCCC1)C(c1ccccc1F)N(C)C2=O (centres undefined) | 0.98 | -0.0072 | 0.03 | -1.2 | / | /
O=C(O)C1Nc2ccc(C(F)(F)F)cc2C2OCCC12 (centres undefined) | 0.068 | / | / | / | / | /
SMILES | Cav3 T inh | M1 antag | Pyk2 oligo antag | M1 ag | M1 antag confirm | mGluR4 antag
CCC(SC1=NCCS1)C(=O)Nc1ccc(S(N)(=O)=O)cc1 (centres undefined) | / | / | 0.41 | / | / | /
CCOC(=O)C1=C(c2ccccc2)Nc2ncnn2C1c1cc(OC)cc(OC)c1OC (centres undefined) | 1.7 | 1.1 | -0.44 | 2.8 | / | /
CC1CCN(CC(C)OC(=O)c2ccc3c(c2)OCCO3)CC1 (centres undefined) | 0.61 | -12* | / | 0.041 | 92* | 240
O=C(NCCN1CCOCC1)c1cc2sccc2n1Cc1ccc(Cl)cc1 | -2.1 | -4.5* | -0.69 | -0.26 | 349* | 239
CC(C)CCN(C)C1CCN(S(=O)(=O)c2cccc(C(F)(F)F)c2)CC1 | / | -9* | 0.71 | -0.11 | 215* | 214
CC1CCN(Cc2ccc(NC(=O)C3CCN(c4nnc(-n5cccc5)s4)CC3)cc2)CC1 | 0.005 | -13* | / | -0.72 | 15* | 220
Cc1ccc(Cn2c(C3CCCN3c3nc(-c4cc(Cl)c(N)c(Cl)c4)cs3)nc3cc(Cl)c(Cl)cc32)cc1 (centres undefined) | 0.95 | / | / | / | / | /
CCCNC(=O)c1cccc(Cn2nc(C)c(Br)c2C)c1 | -0.14 | -0.36 | 1.5 | -1.2 | / | /
CCCC1(CCC)NC(=O)NC1=O | 0.3 | -2.9* | -0.64 | 0.05 | 587 | 249
O=C1c2cccnc2C(=O)N1CO | -0.39 | -2.4* | 0.81 | -0.78 | 581 | 216
CCOC(=O)Nc1ccc2c(c1)N(C(=O)CCN1CCN(CCO)CC1)c1ccccc1S2 | 0.28 | / | 0.14 | / | / | /
CCCCOc1ccc(CNC(=S)N/N=C/c2ccc(OC)c(OC)c2)cc1 | -0.55 | / | 0.64 | / | / | /
COc1ccccc1C1C(C(C)=O)=C(C)N=c2s/c(=C\c3cc(OC)c(OC)c(OC)c3)c(=O)n21 (centres undefined) | -0.17 | / | -2.2 | / | / | /
Cn1c(N2CCN(c3ccccn3)CC2)nc2c1c(=O)n(Cc1ccc(Cl)cc1)c(=O)n2C | -3.3* | -2.2* | -0.99 | 0.71 | 619 | 250
O=C(NCCCOc1cccc(CN2CCCCC2)c1)c1ccc(Cl)c(Cl)c1 | / | / | 0.58 | / | / | /
O=C(Nc1nc(=O)n(C(=O)C2CC2)s1)c1ccccc1 | 0.031 | / | -0.06 | / | / | /
O=C(COc1ccc2ccccc2c1CN1CCOCC1)N1CCc2ccccc21 | -0.9 | -2.1* | -0.12 | -0.013 | 336* | 226
CN1CCCC1CCNC1C2CC3CC(C2)CC1C3 (centres undefined) | / | / | -0.02 | / | / | /
O=C(c1cc([N+](=O)[O-])ccc1Cl)N1c2ccccc2Sc2ccccc21 | / | / | -0.64 | / | / | /
O=C(c1oc(=O)c2ccccc2c1-c1ccccc1)N1CCN(C2CCCCC2)CC1 | -0.76 | -6.6* | / | 1.1 | 349* | 209
N#CCSc1nc2scc(-c3cccs3)c2c(=O)n1CCc1ccccc1 | -2.7 | -3.3* | -0.75 | 0.49 | 675 | 167
